DAX1 inh-1 – inhibits human nuclear receptor DAX1; actives 0.99% (n = 340,000); HEK293 Gal4-DAX1 luciferase reporter, luminescence; AID 504766; inhibition, % at 6.75 µM; P51843;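 active = inhibition above the mean over all tested compounds plus 3 SD, cut at about 4.2% in these data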;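 note: 0% = DAX1-transfected cells with DMSO and 100% = empty-vector control cells with DMSO; inhibition shows as a rise in luminescence from relieved DAX1 repression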
hgDAF12 agonist – hgDAF-12 agonism, primary luciferase screen | HEK293 GAL4-hgDAF12 UAS-luciferase reporter, agonist luminescence; normalized to butyrate control | activation, % at 6.8 µM | actives 1.8% (n = 370,000) | AID 687014;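 active = activation above a cutoff set at the mean of all screened compounds plus 3 SD, cut at about 10% in these data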;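 note: 0% = DMSO wells and 100% = sodium butyrate wells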
ssDAF-12 act – S. stercoralis DAF-12 activation, primary screen | HEK293 ssDAF-12/GRIP1 lit1-tk-luc reporter, luminescence; % of 3 µM dafachronic acid response | activation, % at 6.8 µM | actives 1% (n = 370,000);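 active = activation above the mean over all tested compounds plus 3 SD, cut at about 0.9% in these data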;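 note: 0% = DMSO-only wells and 100% = 3 µM delta7-dafachronic acid wells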
DAX1 inh-2 – blocks DAX1 repression of SF-1 activated StAR promoter; AID 652010; HEK293T StAR-luciferase reporter, SF-1/DAX-1 repression relief; inhibition, % at 6.8 µM; actives 1.1% (n = 370,000);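 active = inhibition above the mean over all tested compounds plus 3 SD, cut at about 3.6% in these data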;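 note: 0% = DAX-1 cells with DMSO and 100% = cells lacking DAX-1 with DMSO; higher inhibition means more luminescence from relief of DAX-1 repression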
hcDAF12 agonist – H. contortus DAF-12 activation, primary screen | HEK293 hcDAF-12 lit1-tk-luc reporter, luminescence; 0% DMSO, 100% Δ7-dafachronic acid | activation, % at 6.8 µM | actives 1.4% (n = 370,000);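 active = activation above the mean of all tested compounds plus 3 SD, cut at about 5.5% in these data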;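 note: 100% = response to 3 µM Δ7-dafachronic acid high control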
hgDAF12 ag – confirmation of H. glycines DAF-12 agonists; shares compounds with hgDAF12 agonist; HEK293 GAL4-hgDAF12 luciferase reporter, agonist mode; percent of butyrate response; activation, % at 6.8 µM; actives 80% (n = 3,300); AID 743050;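 active = mean activation over triplicate wells above the hit cutoff derived from the earlier primary screen, cut at about 11% in these data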;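 note: 0% = DMSO low control and 100% = 2 mM sodium butyrate high control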
LXRb DAF12 ctr – activates human LXR-beta, counter-screen for DAF-12 agonists; AID 743051; HEK293 Gal4-LXR luciferase reporter, 24 h; activation, % at 6.8 µM; shares compounds with hgDAF12 agonist; 3,300 tested, under 10 active;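 active = mean activation of the triplicate above a set limit carried over from the primary screen, none filed active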
Target sequence (P55055 whole entry, looked up, the tested form may be a part): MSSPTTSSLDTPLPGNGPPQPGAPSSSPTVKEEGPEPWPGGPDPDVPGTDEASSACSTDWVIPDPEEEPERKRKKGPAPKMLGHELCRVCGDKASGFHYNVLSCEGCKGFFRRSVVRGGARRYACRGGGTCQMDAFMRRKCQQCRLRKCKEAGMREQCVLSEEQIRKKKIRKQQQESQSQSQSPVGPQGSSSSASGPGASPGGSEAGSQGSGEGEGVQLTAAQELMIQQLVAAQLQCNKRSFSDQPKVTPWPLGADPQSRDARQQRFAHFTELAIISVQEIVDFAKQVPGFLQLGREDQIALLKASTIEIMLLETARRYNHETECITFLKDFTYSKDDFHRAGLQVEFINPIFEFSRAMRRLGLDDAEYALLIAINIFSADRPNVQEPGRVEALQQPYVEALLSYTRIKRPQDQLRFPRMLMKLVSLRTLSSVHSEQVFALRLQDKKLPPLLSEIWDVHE
Starred values were filed as active, the others as inactive; · = no result given. The list is not random: actives were taken first. Their share in the collection is about 4.1%.

SMILES	DAX1 inh-1	hgDAF12 agonist	ssDAF-12 act	DAX1 inh-2	hcDAF12 agonist	hgDAF12 ag	LXRb DAF12 ctr
CC(=O)c1cccc(-c2ccnc3c2CC(C(=O)Nc2ccc(Cl)c(C(F)(F)F)c2)O3)c1 (stereo not drawn)	·	-2	-1	0	-1	·	·
O=C(O)Cn1cc(/C=c2/sc3nc4ccccc4n3c2=O)c2ccccc21	2	17*	0	3	5.9*	11*	0
O=C(N/C=C/c1ccccc1)c1ccccc1	2	15*	1	3	4	16*	1
CCN1CCSc2ccc(C(=O)NCc3cccc(F)c3)cc21	0	3	-1	0	-2	·	·
O=[N+]([O-])c1ccc(NN=C(c2ccccc2)c2ccccc2)nc1	0	2	-1	0	0	·	·
CC(/C=C/c1ccc(OCc2ccccc2)cc1)=N\O	1	14*	-1	2	6.1*	13*	1
CC(NC(=O)Nc1ccc(Cl)cc1)c1ccc2c(c1)OCO2 (stereo not drawn)	-1	-6	-2	0	-4	·	·
Cc1cccc2c1NC(=O)C2=O	0	-1	-1	1	1	·	·
O=C(NC1CCCCN(Cc2ccc(Cl)cc2)C1=O)c1ccc(F)c(F)c1 (stereo not drawn)	·	1	0	-2	-3	·	·
COc1ccc(Oc2cnn(-c3ccccc3)c(=O)c2Br)cc1	-1	56*	-1	-2	-1	1	0
CS/C(N)=N/N=C/c1cc(C)ccc1O	4.3*	18*	0	2	5	14*	1
CSc1nc(-c2ccc(N(C)C)cc2)c(C#N)c(=O)n1C	1	14*	0	2	2	6	0
C/C(=N\Nc1ccc([N+](=O)[O-])cc1)c1ccc(O)cc1	·	16*	-1	1	2	9	0
C/C(=N\Nc1nc2ccccc2s1)c1ccc2c(c1)OCO2	1	7	0	1	2	·	·
Cc1ccc(-c2nc3cccnc3s2)cc1NS(C)(=O)=O	1	14*	0	3	6.4*	7	0
NC1=NS(=O)(=O)Nc2ccccc21	·	1	-2	·	-2	·	·
Cc1ccc(-c2nnc(N)o2)cc1	0	2	-1	2	1	·	·
Cc1c(C(=O)O)sc2nc(-c3cccs3)cc(C(F)(F)F)c12	1	2	0	0	1	·	·
CN(C)Cc1c(-c2ccc(Cl)cc2)nc2ccccn12	5.4*	18*	-1	2	3	10	1
NC(N)=Nc1nc(C2COc3ccccc3O2)cs1 (stereo not drawn)	0	14*	0	2	5	18*	1
CCCc1cc(=O)oc2c3c(cc(OCC(=O)N4CCC(C(=O)O)CC4)c12)OC(C)(C)CC3	·	1	-2	2	-2	·	·
CCOC(=O)C1=CC[C@@H](c2cccc(Br)c2)N(S(=O)(=O)c2ccc(F)cc2)[C@H]1c1cccc(Cl)c1	·	-1	-1	2	0	·	·
COc1ccc(NC(=O)COc2ccc(C)cc2)c([N+](=O)[O-])c1	·	3	-1	0	0	·	·
O=C(CC(NC(=O)OCc1ccccc1)c1nn[nH]n1)OCc1ccccc1 (stereo not drawn)	2	13*	1	2	3	11*	1
O=c1[nH]nc(Cc2ccc(Cl)cc2)c2ccccc12	-1	0	-1	0	-2	·	·
SMILES	DAX1 inh-1	hgDAF12 agonist	ssDAF-12 act	DAX1 inh-2	hcDAF12 agonist	hgDAF12 ag	LXRb DAF12 ctr
O=C(Cc1ccccc1[N+](=O)[O-])NCc1ccccc1Cl	1	14*	0	4	4	14*	0
Oc1ccc(/C=N/NC(=S)Nc2cccnc2)cc1	1	15*	0	3	5	11*	1
C/C(=N\Nc1nncc2ccccc12)c1cccc(OC(F)F)c1	-2	18*	1	2	6.1*	20*	1
Nc1ccc(-c2nc3ccccc3s2)cn1	2	14*	1	2	5	20*	1
O=C(Nc1ccc(OC(F)F)c(Cl)c1)c1cccc(OC(F)F)c1	-1	·	·	·	·	·	·
O=C(Nc1nnc(-c2ccc(F)cc2)s1)C1CCN(S(=O)(=O)c2ccc(Cl)cc2)CC1	1	0	0	1	-1	·	·
O=C(Cc1ccccc1F)Nc1ccc(SC(F)F)cc1	3	17*	0	3	5	14*	0
Oc1ccc(C[C@H]2CN([C@@H](Cc3ccccc3)CN3CCCC3CN3C(=S)NC[C@@H]3Cc3ccccc3)C(=S)N2CC2CCCCC2)cc1 (stereo partly drawn)	·	3	-1	0	-2	·	·
Cn1c(C(=O)c2ccccc2)nc2ccccc21	2	2	-1	0	3	·	·
C=C(C)C1CC=C(C)/C(=N/NC(=O)c2ccoc2C)C1 (stereo not drawn)	3	20*	0	4.3*	5.9*	1	0
CCOC(=O)[C@]12CCCC=C1N(Cc1ccc(OC)cc1)C(=O)[C@@H]2CC(=O)N1CCCC1	·	-4	-1	-2	-5	·	·
O=C(O)COn1c(-c2ccccc2)nc2ccc([N+](=O)[O-])cc21	2	14*	1	3	4	13*	1
COc1ccc(-c2nnc(SCC(=O)c3ccc[nH]3)o2)cc1	0	14*	1	3	5	15*	1
CN(Cc1ccc2c(c1)OCCO2)C(=O)CN1C(=O)NC2(CCCCC2)C1=O	1	0	-1	-2	1	·	·
O=C(NCc1csc2ccc(Cl)cc12)Nc1ccccc1	2	0	-2	0	-1	·	·
COC(=O)[C@]12C[C@H](CC(=O)NCc3cccc(C(F)(F)F)c3)C(=O)N(Cc3ccc(Cl)cc3Cl)C1=C[C@H](C1CCCC1)O[C@@H]2C	·	1	-1	-2	-2	·	·
Cc1ccc(C2=CCN(C)C(=O)N2c2ccccc2)cc1	·	1	0	0	3	·	·
OCCCN=c1cc(-c2ccccc2)oc2ccc(Cl)cc12	1	18*	0	0	4	11*	0
c1ccc(-n2nc3c(ccc4cnnc43)[nH]2)cc1	1	19*	1	2	5.7*	12*	1
Cc1ccc(NC(=O)c2ccc(N3C(=O)C4CC=C(Cl)CC4C3=O)cc2)cc1 (stereo not drawn)	-1	2	-1	2	-1	·	·
CC(=O)Nc1ccc(C(=O)/C=C/c2ccco2)cc1	1	1	-1	1	2	·	·
O=C(Nc1cccc(-c2nnc(-c3ccccc3)o2)c1)C1CC1	-1	4	-2	0	-3	·	·
Cc1ccccc1C(=O)NCC(=O)c1ccccc1	·	13*	0	2	5	11*	0
